Experimental data reported in ChEMBL document CHEMBL3988442, “University of Dundee, Small-Polar-MMV Screening Library” (2021).
About 13,000 (27%) of roughly 48,000 compounds showed an effect of 50% or more. The list shows a part of the results.

system: Wolbachia pipientis; experiment: Anti-Wolbachia Cell-Based Screen; assay type: functional; design: scale not given: in the data most compounds retested in dose-response had high values; details: 5 µM

SMILES	Percent Effect
CCc1n[nH]c(C2CN(C(=O)c3ccc(NC4CC4)nc3)CCO2)n1 (stereo unspecified)	134.6%
Cc1noc(C)c1C(C)C(=O)N1CCCN(C)c2ccc(Cl)cc21 (stereo unspecified)	111.8%
COC(=O)CCC(=O)N1CCc2nc(C(=O)N3CCOCC3)sc2CC1	-7.844%
Cc1cc(C)cc(N2CCN(C(=O)CCN3C[C@@H]4CC[C@H]3C4)CC2=O)c1	110.5%
CC(C)OCCC(=O)Nc1cccc(N2CCN(CC3CC3)CC2)c1	-21.21%
Cc1nc(C2CCCN(C(=O)CN3CCCC3=O)C2)sc1C (stereo unspecified)	-7.822%
CCn1nc(C)c(CN2CCC(c3ccn[nH]3)C2)c1C (stereo unspecified)	102.4%
CC(C)c1noc(CCCC(=O)N2CCN(C)CC2c2ccccc2)n1 (stereo unspecified)	5.23%
Nc1nc2c(c(N3CCCC(CN4CCCC4=O)C3)n1)CCNCC2 (stereo unspecified)	-1.007%
c1cc(-c2c[nH]c([C@@H]3COCCN3C3CCCCC3)n2)ccn1	-0.01712%
CN1CCN(C(=O)CCc2cc(Br)cs2)CC1	-6.424%
O=C(NCC1CCOCC1)c1cc(-c2cccnc2)c2cnccc2n1	94.41%
COc1cc(C(=O)Nc2nc(C)no2)ccc1C	-1.332%
CC(=O)NCCNCC1(O)CCCN(CCC2CCCCC2)C1=O (stereo unspecified)	-25.88%
CN(C)CCN(Cc1ccc(Cl)cc1)C(=O)c1cc[nH]n1	3.118%
COCC1CN(C(=O)C2=CCCCC2)Cc2cnn(CC3CC3)c21 (stereo unspecified)	3.854%
Cc1csc(CN(C)c2cc(C)nc3c(C)c(C)nn23)n1	83.18%
Cc1c(C(=O)N2CCC(C(O)c3ccc(Cl)cc3)CC2)cnn1C (stereo unspecified)	-1.505%
CC(=O)c1ccc(C(=O)N2CCCCC2c2nc[nH]n2)cc1 (stereo unspecified)	-8.755%
O=C(c1cc(-c2ccco2)nc2c(Cl)cccc12)N1CCS(=O)(=O)CC1	-1.812%
CC(C)NC(=O)NC(C)c1ccc(-c2ccncc2)cc1 (stereo unspecified)	-5.821%
CCS(=O)(=O)NCCNC(=O)c1cc(Cl)c2c(c1)OCCCO2	12.52%

SMILES	Percent Effect
Cc1ccnc(Cn2cc(-c3cccc(C(C)N(C)C)c3)nn2)c1 (stereo unspecified)	12.93%
Cc1cc(C)c2nc(CN3CCC(N4CCOCC4)CC3)cc(O)c2c1	-11.95%
Cc1cc(C)n(CC2CN(Cc3nc(C4CC4)no3)CCO2)n1 (stereo unspecified)	104.8%
Cc1cc(O)nc(C2CCCN(CCO)C2)n1 (stereo unspecified)	175.9%
CCn1c(CC2CCN(C(=O)C3COCCO3)CC2)nn(C)c1=O (stereo unspecified)	-4.106%
Cc1ccc(C)c(Oc2ccc(CNC(=O)C3CCS(=O)(=O)C3)cn2)c1 (stereo unspecified)	-2.907%
Cn1cc(CN2CCC(F)(F)C3(CCN(c4ncccn4)C3)C2)cn1.O=C(O)C(F)(F)F.O=C(O)C(F)(F)F (stereo unspecified)	111.9%
O=S(=O)(CCO)Cc1ccc(OC(F)F)cc1	-13.52%
CCOc1ccnc(N2CCN(Cc3ncccc3C)CC2)n1	-12.42%
Cc1ccc2c(c1)OCCCC2NCc1nccn1Cc1ccccc1 (stereo unspecified)	-22%
CC(C)(C)c1cc(C[C@H]2CNCC[C@H]2CC(=O)Nc2ccccc2)no1	-4.037%
O=C(NCc1cccc(-n2cncn2)c1)NCC(C1CC1)C1CC1	-15.59%
CC(=O)N1N=C(c2ccccc2)OC1C(=O)NCCN(C(C)C)C(C)C (stereo unspecified)	125.8%
Cc1nc(-c2cccc(C(=O)O)c2)cc(C2CCN(C(C)C)C2)n1 (stereo unspecified)	-0.6305%
COc1cccc(OC)c1CN1CCC2(CC(Nc3ccncn3)C2)C1 (stereo unspecified)	4.398%
CC(=O)NC1CCCN(C(=O)Nc2cnc3c(cnn3C(C)C)c2)C1 (stereo unspecified)	-1.693%
Cc1n[nH]cc1CNCc1ccnc(OCC(F)(F)F)c1.Cl	-12.37%
COc1cccc(N2CCN(Cc3ccc4ccn(C)c4c3)CC2=O)c1	113.3%
COCC1CCN(CCCc2cn[nH]c2)CC1	0.277%
CC(=O)N1CCCN(C(=O)C(C)n2cncn2)CC1 (stereo unspecified)	98.01%
CC(=O)Nc1nc(SCc2ccc3c(c2)OCO3)ns1	70.31%
CCN1CC[C@@]2(C(=O)N(C)C)CCN(C(=O)NC(C)C)CC[C@@H]12	-5.445%

SMILES	Percent Effect
COc1ccc([C@@H]2CN(Cc3ccncc3)C[C@H]2c2cc[nH]n2)cc1.O=C(O)CC(O)(CC(=O)O)C(=O)O	69.64%
CN(C)S(=O)(=O)N1CC[C@]2(C[C@@H](OCC3CC3)CO2)C1	9.447%
Fc1cc(CNCCn2cccn2)ccc1-n1cncn1	-7.055%
Cc1ccoc1C(=O)N1CCO[C@H]2[C@H](OCc3ccncc3)CC[C@@H]21	96.45%
Cn1ncc2c(N[C@H]3CC[C@@H](N)CC3)nc(C(C)(C)C)nc21	-50.36%
Cc1noc(C)c1CN(C)Cn1nccc1-c1cccnc1	-3.571%
CC(=O)c1cc(CN2C[C@H]3CC[C@@H]2CN(S(=O)(=O)N(C)C)C3)cs1	-15.69%
Cc1cnn(CC2CCCN2C(=O)c2ccc(F)cc2Cl)c1 (stereo unspecified)	118%
CCc1ccccc1OC1CN(C(=O)c2ccsc2)C1	-5.309%
CC1=C(C(=O)NCc2cccnc2-n2cnc3ccccc32)OCCO1	-15.12%
COc1cc(C)c(CN2CCC3(CC2)C(C(=O)O)CC(=O)N3C)cc1C (stereo unspecified)	7.232%
Cc1nc(-c2noc3ccc(C(=O)NCCN(C)C)cc23)co1	-5.984%
CO[C@@H]1CN(c2ccccc2)S(=O)(=O)[C@@]12CCN(C(=O)N(C)C)C2	88.6%
COc1cccc(CC(=O)N2CCC(O)(C(F)(F)F)C2)c1 (stereo unspecified)	-3.145%
COc1ccc2c(c1)CCCN(C(C)C(=O)N1CCCC1)C2 (stereo unspecified)	19.28%
Cn1ccnc1C(=O)NCCS(=O)(=O)c1ccc(C(C)(C)C)cc1	15.11%
N#Cc1cc(Cl)ccc1N1CCOC(C(N)=O)C1 (stereo unspecified)	-16.78%
CCC(=O)N1CCC(c2cncc(Oc3cccnc3)n2)CC1	118.9%
CN(Cc1ccoc1)C(=O)C1CCN(C(=O)C2CCCC2)CC1	-1.17%
Cn1c(C(=O)NC2CCCC2)nc2c1CCN(Cc1ccccc1)C2	4.267%
Fc1cc(F)cc(CN2CCC(c3cc4ncccc4cn3)CC2)c1	115.3%
COc1ccc(CN2C[C@@H](F)[C@@H](OCc3nc4cnccc4[nH]3)C2)cn1	-7.55%

SMILES	Percent Effect
CC(O)CN1CCN(Cc2coc(-c3ccccc3)n2)CC1 (stereo unspecified)	-18.93%
Cc1ccc(C(=O)N(C)Cc2csc(Br)c2)c(=O)[nH]1	125.8%
Cl.Cl.O=C(NCc1cncc2c1CCN(Cc1ccc(F)cc1)C2)C1CC1	-3.295%
COc1cc(CCNC(=O)NCCC2CCCO2)ccc1C (stereo unspecified)	-11.71%
CC(C)c1nnc(NC(=O)N(C)Cc2ccc(C(N)=O)cc2)s1	102.8%
CCc1nc(CN2CCCN(C(=O)COC)CC2)cs1	6.894%
CCc1nc(C)cn1C(=O)Nc1ccc(C)cc1	109.3%
Cc1cccc(CN2C[C@@H]3[C@@H](C(=O)NCC(C)C)CCS(=O)(=O)[C@@H]3C2)c1.O=C(O)C(F)(F)F	114%
Cc1nsc(NC(=O)N2CCCCC2CCO)n1 (stereo unspecified)	17.59%
c1cnn(CC2CN(Cc3ccc(-n4ccnc4)cc3)CCO2)c1 (stereo unspecified)	-4.298%
CCNc1nc(C)c(C(=O)N(C)Cc2noc(C)n2)s1	-18.27%
Cc1ocnc1C(=O)N(C)[C@@H]1CC[C@@H](Oc2ccccc2)[C@@H]1O	100.2%
Cc1n[nH]c(C)c1CCC(=O)NCC1CCCN(C2CCCC2)C1 (stereo unspecified)	80.33%
Cc1nn(C)cc1-c1cc(C(F)(F)F)c2c(C)nn(CC(=O)O)c2n1	1.02%
CCC(CC)NC(=O)Cn1nc(C)nc1-c1ccccc1	0.4964%
CCN1CCc2cc(-c3cncn3CCNC3CCS(=O)(=O)C3)ccc21.Cl (stereo unspecified)	103%
CCc1nnsc1C(=O)NCC1CN(CC(C)C)CCO1 (stereo unspecified)	19.89%
CC(C)[C@@H]1CN(C(=O)NCCc2ccccc2)C[C@H]1NS(=O)(=O)N(C)C	-13.11%
c1ccc(-c2nnn3c2COC(CNCc2ccccn2)C3)cc1 (stereo unspecified)	-8.365%
CC(C)=CCC1(CO)CCCN(S(C)(=O)=O)C1 (stereo unspecified)	-9.202%
COc1cccc(CN2CC[C@H](c3nnc(-c4ccco4)o3)C2)c1	18.39%
CC(=O)NC1CCN(C(=O)Nc2ccc(SC(F)F)cc2)CC1	1.325%

SMILES	Percent Effect
Cc1n[nH]c(C2CN(C(=O)c3csnn3)CCO2)n1 (stereo unspecified)	-23.45%
CCN(CCN1CCCCCC1)C(=O)c1cnc(-c2cccnc2)nc1	-4.892%
COCc1cc(N(CC(F)F)C2CC2)n2ncnc2n1	-15.21%
CN(c1ccc(CNC(=O)c2c[nH]c(=O)c(Cl)c2)cc1)C1CCCCC1	0.5041%
CCc1c(NCc2ccncc2)cnn1CC(C)C	-6.7%
CCn1cc(CN2CCCC(COc3ccc(F)cc3)C2)cn1 (stereo unspecified)	31.54%
O=C1CC(CNc2cncc(Cl)n2)c2ccccc2N1 (stereo unspecified)	-4.513%
O=C(c1cscn1)N1C[C@H]2CCC[C@@]2(COCc2ccccn2)C1	128%
CC(C)c1noc(CCCC(=O)NC2CCS(=O)(=O)C2)n1 (stereo unspecified)	7.76%
Cc1nc(CN(C)C(=O)CNC(=O)c2ccc(C#N)cc2)cs1	6.778%
COc1cc(OC)cc(-c2noc(C(N)CCSC)n2)c1 (stereo unspecified)	122.3%
Cc1noc(C)c1C(=O)N1CC[C@H]2C[C@@H](c3ccncn3)O[C@@H]2C1	-6.202%
COCCNC(=O)CCNC(=O)c1ccc(N2CCC(C)=N2)cc1	-2.111%
CN(C)C(=O)[C@@H]1CCO[C@@H]2CCN(Cc3ccc4c(c3)OCO4)C[C@@H]21.O=C(O)C(F)(F)F	-16.18%
Cc1nc(-c2cc(Cl)cc3c2OC(CN)C3)c[nH]1 (stereo unspecified)	-15.93%
Cc1cccc(C(=O)N2CCC(C(=O)c3cc(F)ccc3F)CC2)n1	159.7%
O=C(Cc1cccs1)NCC1(O)CCc2ccccc2C1 (stereo unspecified)	1.555%
COCCN1CCC2(CC1)CC(NCc1ccc(C)s1)c1ccccc12.O=C(O)C(F)(F)F.O=C(O)C(F)(F)F (stereo unspecified)	109.1%
